Experimental data from PubChem BioAssay AID652105 (National Center for Advancing Translational Sciences (NCATS), 2013).
The whole screen tested about 330,000 compounds, of which about 4,100 (1.2%) were called active. Inconclusive results (about 2%) are left out. The full list was thinned out, with actives kept by preference. Unmarked numbers belong to inactive results. How the source made its calls: active means max response of -50% or lower; inconclusive means between -30% and -50%; inactive means -30% or higher.

These compounds were tested against Phosphatidylinositol 5-phosphate 4-kinase type-2 alpha (Homo sapiens) (UniProt P48426) (assay: qHTS for Inhibitors of phosphatidylinositol 5-phosphate 4-kinase (PI5P4K)). Conditions: PI5P4Kalpha enzyme, ADP-Glo luminescence, 60 min; hits give low values.
Method in brief: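 Controls without substrate or without enzyme flank wells where PI5P4Kalpha converts substrate using 5 microM ATP (final). Incubation lasts 60 minutes at room temperature; ADP formed is read by ADP-Glo luminescence.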
Further: value at the top dose of about 77 µM.
On the % scale 0 is the no-effect control and ±100 the full control effect.

Phosphatidylinositol 5-phosphate 4-kinase type-2 alpha (Homo sapiens), sequence (P48426 whole entry, looked up): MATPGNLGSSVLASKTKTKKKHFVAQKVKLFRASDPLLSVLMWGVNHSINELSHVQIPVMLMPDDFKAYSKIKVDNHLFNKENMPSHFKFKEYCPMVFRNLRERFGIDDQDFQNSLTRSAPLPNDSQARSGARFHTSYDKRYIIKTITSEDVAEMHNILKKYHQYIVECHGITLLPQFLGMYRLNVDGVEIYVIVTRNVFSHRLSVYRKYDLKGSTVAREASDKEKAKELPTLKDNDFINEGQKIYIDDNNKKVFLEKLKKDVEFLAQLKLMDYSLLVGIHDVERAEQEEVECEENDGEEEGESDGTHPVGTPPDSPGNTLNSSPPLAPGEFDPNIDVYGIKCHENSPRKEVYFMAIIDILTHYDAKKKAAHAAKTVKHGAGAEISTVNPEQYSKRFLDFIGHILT

Going from `CCC(C)CN1C(=O)CSCC1(C)C(=O)NCc1ccccc1` (configuration not stated) to `COc1cc(Cn2c3ccc(NC(=O)CC(C)c4ccccc4)cc3c(=O)n2C)ccc1F` (configuration not stated), the max response rises from -2.56% to 2.27%.

Compared with `Cc1c(C(=O)N/N=C/c2ccccc2)[nH]c2c([N+](=O)[O-])cccc12`, `Cc1cc(Br)ccc1NC(=O)CCCOc1cc(=O)n(C)c2ccccc12` is higher in max response: -0.171% for the first, 3.17% for the second.

Compared with `COc1cc2c(C(=O)O)c(C)n(C)c2c2ccccc12`, `COc1cc2c(=O)n(C)c3ccccc3c2cc1OC` is higher in max response: -2.64% for the first, 1.08% for the second.

Going from `CN(C(=O)c1ccccn1)c1nnc(-c2ccccn2)s1` to `S=c1[nH]nc(-c2cc(-c3ccsc3)n[nH]2)n1-c1ccccc1`, the max response falls from 3.64% to -10.2%.

First: CC1(C)OC(=O)C2=C(C[C@@H](C3CCCC3)O[C@@H]2c2ccc(Cl)cc2)O1
Second: CN1OC[C@@H]2CN(C(=O)c3cccnc3)[C@H](c3ccc(N4CCCCC4)cc3)C[C@@H]21
The max response of the first is higher: 3.13% for the first, -1.25% for the second.

First: CCCNC(=O)c1cc(C2CCCCN2C(=O)OC)on1 (configuration not stated)
Second: COc1ccc(-c2ccc(C(=O)NCCN3CCOCC3)c3occc23)c(C)c1
The max response of the first is lower: -2.43% for the first, 2.58% for the second.

First: Cc1sc2nc(CSCC(=O)Nc3c(Cl)cccc3Cl)[nH]c(=O)c2c1C
Second: Cc1sc2nc(CSCC(=O)NC3CCCCC3)[nH]c(=O)c2c1C
The max response of the first is higher: 1.38% for the first, -13.2% for the second.

Going from `CCCOc1ccc(F)cc1-c1cc(C(=O)Nc2ccc(F)c(Cl)c2)[nH]n1` to `Cc1cc(O)ccc1-c1cc(C(=O)NCc2cc(C(F)(F)F)cc(C(F)(F)F)c2)[nH]n1`, the max response rises from -4.85% to -3.12%.

Going from `CN(C)C(=O)c1cccc(-c2cnc3c(NC=O)cc(-c4ccc(C(=O)N5CCOCC5)cc4)cn23)c1` to `CC1(C(=O)NCc2ccc(F)c(F)c2)Cc2c(-c3ccc4c(c3)OCO4)ccnc2O1` (configuration not stated), the max response rises from -13.4% to 0.999%.

Going from `CN1OC[C@@H]2CN(S(=O)(=O)c3cccc4ccccc34)[C@H](c3ccc(N4CCCCC4)cc3)C[C@@H]21` to `Cc1ccc2c(CN3CCN(S(=O)(=O)c4ccccc4C(F)(F)F)CC3)cc(=O)oc2c1`, the max response falls from 7.24% to -4.51%.

Compared with `CCOc1cccc(/C=N/NC(=S)NCCN2CCOCC2)c1O`, `NC(=O)CCN1CCN(S(=O)(=O)/C=C/c2ccccc2)CC1` is higher in max response: -0.183% for the first, 0.132% for the second.

First: COc1cc(N2C(=O)CSC2=S)cc(OC)c1OC
Second: Cc1ccc(-c2c(C)n([O-])c3c([n+]2=O)CCC3)cc1
The max response of the first is higher: 0.509% for the first, 0.293% for the second.

Compared with `CN(Cc1cn(Cc2ccc(C(F)(F)F)cc2)nn1)C1CN(Cc2cn(Cc3ccc(C(F)(F)F)cc3)nn2)S(=O)(=O)C1` (configuration not stated), `Cc1ccc(-c2c[n+](=O)c3c(n2[O-])CCC3)cc1` is lower in max response: 11.5% for the first, 3.26% for the second.

For `COc1cccc2c(C)c(C(=O)O)[nH]c12`, the max response was -63.9% (active).
For `c1ccc(-c2cc(-c3nnc4sc(-c5ccccn5)nn34)[nH]n2)cc1`, the max response was -57.7% (active).
With `CSc1nnc(SCc2nc3sc(C(=O)O)c(C)c3c(=O)[nH]2)s1` the max response was -79.5% (active).
For `CCOc1cccc(/C=N/N2C(=O)CSC2=S)c1O`, the max response was -51.6% (active).
In the case of `O=c1cc(CN2CCN(S(=O)(=O)/C=C/c3ccccc3)CC2)c2ccc(O)cc2o1`, the max response is reported as -55% (active).
With `O=[n+]1c2c(n([O-])c3cc(Br)ccc31)CCC2` the max response was -56.6% (active).
